Bioassay records (PubChem BioAssay)
MEX-5 binding = C. elegans MEX-5 TCR-2 RNA binding activity; Q9XUB2; MEX-5/FITC-TCR2 RNA binding, fluorescence polarization; stronger effect = lower value; activity score (negative = inhibition of binding), % at 10 µM; hit rate 0.38% among 300,000; AID 1832;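 active = inhibition past about -25% in most replicates, and total fluorescence under double the plate's negative control median, limit read from the data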;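 also: 0% = DMSO and -100% = 5 µM competing unlabeled TCR2 RNA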
Bcl-xL primary = Bcl-xL (human) inhibition; Q07817; GST-Bcl-xL / FITC-Bim BH3 peptide fluorescence polarization; inhibition, % at 10.9 µM; hit rate 0.7% among 320,000;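 active = inhibition above the mean of all tested compounds plus 3 SD, cutoff set per campaign, cut at about 30% in these data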;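 also: 0% = DMSO wells and 100% = unlabeled Bim-BH3 peptide competitor; inhibitors lower millipolarization by displacing the labeled peptide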
E coli Lon inh = E. coli protease La inhibition | P0A9M0 | purified E. coli Lon protease, fluorescence polarization | inhibition, % at 7.94 µM | hit rate 0.42% among 360,000; in the data active = inhibition above about 13%, passing the limit was not always enough;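 also: 0% = enzyme with probe and DMSO and 100% = no enzyme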
EBV gp42 inh = blocks Epstein-Barr virus glycoprotein 42 binding. Q1HVG2. Fluorescence polarization binding assay, mP read-out. inhibition, % (tested at 21.74 µM). hit rate 0.42% among 220,000; in the data active = inhibition above about 50%
MCL1-BIM inh = disrupts human MCL1 binding to BIM-BH3 peptide; GST-MCL1 / FITC-Bim-BH3 fluorescence polarization; AID 2057; inhibition, % at 10.9 µM; hit rate 0.68% among 320,000;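 active = inhibition above the mean inhibition of all tested compounds plus 3 SD, set per campaign, cut at about 40% in these data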;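 also: 0% = DMSO wells and 100% = unlabeled Bim-BH3 peptide control; higher means more loss of mP so more displacement of Bim peptide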
GLD-1 RNA inh = GLD-1-TGE RNA interaction inhibition (C. elegans); inhibition, % at 5.96 µM; Q17339; purified GLD-1 + fluorescein TGE RNA, fluorescence polarization; hit rate 0.44% among 320,000;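 active = percent inhibition above a per-plate cutoff, the plate mean of test compounds plus 3 SD, cut at about 30% in these data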;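 also: 0% = DMSO wells with GLD-1 and probe and 100% = wells lacking GLD-1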
E coli Lon conf = E. coli Lon inhibition confirmation; shares compounds with E coli Lon inh; purified E. coli Lon, fluorescence polarization; inhibition, % at 7.94 µM; hit rate 31% among 1,400; in the data active = inhibition above about 16%;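 also: 0% = enzyme with probe and DMSO and 100% = no enzyme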
An asterisk follows results filed as active; ? = inconclusive; / = no result shown; + = active, no number. Rows were chosen to be rich in hits. Some 1.5% of all compounds tested hit in one or more screens of this group.

SMILES	MEX-5 binding	Bcl-xL primary	E coli Lon inh	EBV gp42 inh	MCL1-BIM inh	GLD-1 RNA inh	E coli Lon conf
O=C(Oc1ccc(C(=S)N2CCCCC2)cc1)c1ccccc1	1	1	-9	-16	8	6	/
COc1ccc2c3c(cccc13)C(=O)CC2	?	/	+	/	/	/	+
COc1ccc(C)cc1N(CC(=O)Nc1ccc(S(=O)(=O)N2CCOCC2)cc1)S(C)(=O)=O	1	5	8	/	13	1	/
COc1ccc(/C=C(\C#N)C(=O)Nc2cccc3ncccc23)cc1OC	-5	17	-5	1	18	0	/
Cc1cc(C)c(S(=O)(=O)c2ccc(C(C)(C)C)cc2)c(Cl)n1	1	2	0	/	2	-160	/
N#Cc1c2c(c(=S)n(-c3ccccc3)c1N)CCCC2	-15	35*	34*	15	33	24	23*
CC(=O)Nc1ccc(S(=O)(=O)N2CCN(C(=O)C3COc4ccccc4O3)CC2)cc1 (stereo not drawn)	-2	2	3	/	5	4	/
Cc1csc(=O)n1CCC(=O)OCC(=O)Nc1ncc(Cl)cc1Cl	-1	16	0	/	30	11	/
C[C@H](O)[C@@H]1CN2CCc3c([nH]c4ccccc34)[C@@H]2C[C@@H]1N(C)C(=S)NCCc1ccccc1	/	/	197*	/	/	/	121*
O=C(O)C1CCN(C(=O)c2ccccc2N2C(=O)[C@@H]3Cc4c([nH]c5ccccc45)C(c4cccc(Cl)c4)N3C2=O)CC1 (stereo partly drawn)	3	3	4	/	-3	10	/
CC(=O)N1c2ccc(S(=O)(=O)N3CCC(C(=O)Nc4cccc(C(F)(F)F)c4)CC3)cc2CC1C (stereo not drawn)	2	4	28*	/	-2	-3	-59
CCOc1ccc(NC(=O)CSC2=NCCN2)cc1	1	5	45*	-2	12	6	4
COc1ccc(C(C(=O)NC2CCCC2)N(CC2CCCO2)C(=O)Cn2nnc(-c3ccc(C)o3)n2)cc1 (stereo not drawn)	1	4	18*	-4	4	7	-10
Nc1nc(Cl)cc(Oc2ccc([N+](=O)[O-])cc2)n1	-1	6	16*	/	0	-7	20*
CCCCc1ncc(CN2CCC(n3nccc3NC(=O)c3ccccc3Cl)CC2)[nH]1	2	0	19*	/	4	-4	6
CCCCS(=O)(=O)Nc1ccc(N2CCOCC2)c(S(=O)(=O)N2CCOCC2)c1	1	-1	19*	/	3	-4	5
COc1ccc(-n2c(=O)[nH]cc(C(=O)Nc3ccc4c(c3)OCO4)c2=O)cc1OC	-2	3	-5	/	1	1	/
CC(C)=CCC[C@H](C)C[C@@H]1Cc2[nH]c(=S)[nH]c(=O)c2[C@@H](c2ccc(F)cc2)O1	/	/	-3	/	/	/	/
CCN1CCN(C(=O)NC2CCCCC2)CC1	2	5	45*	/	-2	5	0
C1=C[C@@H]2CCN(Cc3ccccc3)Cc3cccc(c32)C1	/	11	34*	/	17	8	8
O=C(CCc1nc2ccccc2[nH]1)Nc1ccc(F)cc1	2	-4	-4	-12	-9	5	/
CCNC(=O)n1cc(-n2cncn2)c(-c2ccc(Cl)cc2)n1	1	0	-6	-2	-1	0	/
CC1CCN(C(=O)C(C)NCc2ccc(F)cc2)CC1 (stereo not drawn)	-5	0	36*	/	26	11	3
CCOC(=O)c1c2c3c(c(Cl)ccc3[nH]c1=O)C(=O)c1ccccc1-2	-1	/	17*	15	/	/	38*
COc1ccccc1C1C=C(c2ccc(Cl)cc2)Nc2nc(N3C(=O)CCC3=O)nn21 (stereo not drawn)	/	15	9	-8	19	12	/
SMILES	MEX-5 binding	Bcl-xL primary	E coli Lon inh	EBV gp42 inh	MCL1-BIM inh	GLD-1 RNA inh	E coli Lon conf
O=C(NCc1ccncc1)C(F)(F)C(F)(F)C(=O)NCc1ccncc1	-1	-1	17*	-11	4	6	-4
C[C@H](NC(=O)C1CC(=O)N(c2ccc(F)cc2)C1)C(=O)N1CCCCC1 (stereo partly drawn)	0	0	20*	/	-2	-3	5
Cc1nc(Nc2ccc(Cl)cc2)c(C#N)c(=O)[nH]1	1	0	19*	/	8	-2	0
COc1ccc(C(=O)c2ccccc2CN2C(=O)c3ccccc3C2=O)cc1	/	/	-8	/	/	/	/
COc1ccccc1CNC(=O)CN(C)S(=O)(=O)c1ccc(F)cc1	2	-5	-9	/	-17	7	/
CC(C)c1ccc(NC2CCCN(C(=O)C3=NN(C)C(=O)CC3)C2)cc1 (stereo not drawn)	1	8	0	/	4	0	/
CC(=O)N1CC=C2C(C#N)=C(N)C(C#N)(C#N)C(C)C2C1 (stereo not drawn)	-3	16	5	4	23	11	/
COCCN(C(=O)CCCc1nc2ccccc2s1)c1c(N)n(CC(C)C)c(=O)[nH]c1=O	/	3	-1	/	-2	8	/
N#Cc1ccc(OCC(=O)NCCCn2ccnc2)cc1	/	/	8	/	/	7	/
CCCNC(=O)c1ccc2c(=O)c(O)c(-c3ccc(OC)cc3)[nH]c2c1	-6	9	172*	-18	6	7	112*
O=C(O)c1cccc(N2C(=O)c3cccc4cccc(c34)C2=O)c1	1	/	-1	/	/	/	/
O=[N+]([O-])c1ccc(SCc2ccncc2)nc1	-1	12	6	/	2	1	/
O=C(COC(=O)c1nc(Cl)ccc1Cl)Nc1ncc(Cl)cc1Cl	-8	12	77*	/	3	8	-7
COCCn1c(SCC(=O)NC(=O)Cc2ccccc2)nc2ccccc2c1=O	/	0	13	/	3	5	/
Cc1cc(Br)cn2c(Cc3ccsc3)c(-c3ccccc3)nc12	/	/	24*	/	/	/	3
Cc1onc(-c2c(Cl)cccc2Cl)c1C(=O)N=C(N)N1CCCC1	0	7	33*	1	1	7	1
Cc1cccc(NC(=O)Nc2ccccc2)n1	0	4	10	/	-6	0	/
CCc1ccc(N2CC(C(=O)OCc3csc(CC(=O)Nc4ccccc4C)n3)CC2=O)cc1 (stereo not drawn)	/	2	-1	/	2	3	/
COc1cccc(CNC(=O)CCSCc2ccccc2F)c1	0	-1	4	-8	0	3	/
COCCn1c(N)c(N(Cc2ccccc2)C(=O)C2=COCCO2)c(=O)[nH]c1=O	-6	3	29*	/	-13	22	6
COCCNCC(=O)Nc1nc(C)cs1	/	/	-4	-16	/	/	/
